# Source: PubChem BioAssay (NCI)
# Compounds without any hit were thinned out: in the full panel of roughly 79,000, 15% have a hit. A number with no mark means an inactive call. Activity calls are given as the source filed them. Rule as the data show it: active = growth inhibition above about 70%; inactive = the rest.
# How the values were obtained:
# [1] = NCI Yeast Anticancer Drug Screen. Data for the rad50 strain (AID 155);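 also: 0% = growth of vehicle-only cultures of the same strain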; conditions: S. cerevisiae rad50 strain growth inhibition; at 50.0 µM; hits give high values
# How it was run: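 Cells are treated with compound, grown, and their growth is then scored against vehicle-only cultures of the same repair-deficient yeast strain.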
# [2] = NCI Yeast Anticancer Drug Screen. Data for the mec2-1 strain (AID 157); conditions: S. cerevisiae mec2-1 strain, at 50.0 µM, hits give high values
# How it was run: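 Each compound was tested on mec2-1 yeast, a strain altered in DNA damage repair or cell cycle control. Growth inhibition is reported relative to vehicle.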
# [3] = NCI Yeast Anticancer Drug Screen. Data for the sgs1 mgt1 strain (AID 161);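 also: 0% = growth of cultures given vehicle only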; conditions: S. cerevisiae sgs1 mgt1 strain, at 50.0 µM, hits give high values
# How it was run: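 Mutant yeast exposed to compound; growth scored against vehicle-only wells.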
# [4] = NCI Yeast Anticancer Drug Screen. Data for the cln2 rad14 strain (AID 165);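 also: 0% = growth equal to vehicle treated cultures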; conditions: S. cerevisiae cln2 rad14 strain, at 50.0 µM, hits give high values
# How it was run: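 Test compounds were added to cln2 rad14 yeast cultures; inhibition of growth was then determined by comparison with vehicle treatment.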
# [5] = NCI Yeast Anticancer Drug Screen. Data for the bub3 strain (AID 167); conditions: S. cerevisiae bub3 mutant strain, at 50.0 µM, hits give high values
# How it was run: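 Part of a panel of yeast mutants defective in DNA damage repair or cell cycle regulation. Each strain is grown with compound, and inhibition is calculated relative to solvent-treated cultures.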
# [6] = NCI Yeast Anticancer Drug Screen. Data for the mlh1 rad18 strain (AID 175); conditions: S. cerevisiae mlh1 rad18 strain growth inhibition; at 50.0 µM; hits give high values
# How it was run: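 Inhibition values reflect reduced growth of mutant yeast versus vehicle-treated controls following compound exposure; the mutations affect DNA damage repair.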
SMILES,growth inhibition [1],growth inhibition [2],growth inhibition [3],growth inhibition [4],growth inhibition [5],growth inhibition [6]
COc1ccc(C2=Nc3ccccc3NC(=O)C2)cc1,-10.2%,-20.9%,-12.6%,11.4%,-17.1%,-19.9%
CCOC(=O)COc1cc2c(cc1Cc1ccc(OC)cc1)OCO2,-5.4%,-7.45%,5.45%,6.2%,39.4%,11.7%
O=S(=O)(O)c1ccc[n+]([O-])c1,5.7%,15.4%,-0.05%,39.5%,9.1%,-8.2%
CCCCC(=O)OC[n+]1ccc2c(C)c3[nH]c4ccc(OC)cc4c3c(C)c2c1,87.9% (active),91.8% (active),90.2% (active),89.1% (active),87.1% (active),91.8% (active)
CC(=O)O[C@H]1CC[C@@]2(C)C(=CC(=O)[C@H]3[C@@H]4CC[C@H]([C@H](C)CCCC(C)C)[C@@]4(C)CC[C@@H]32)C1,10.8%,19.1%,39%,36%,5.9%,46%
O=C(O)c1ccccc1C(=O)OC1CC2CCC1C2 (stereo unspecified),-26.2%,-22.6%,-10.4%,24.2%,12.6%,1.6%
COc1ccc(OC)c(COC(=O)c2ccccc2)c1COC(=O)c1ccccc1,26.1%,3.9%,20.2%,4.2%,1.6%,5.7%
O=C(O)C(NCCCNC(C(=O)O)c1ccccc1)c1ccccc1 (stereo unspecified),22.4%,14.2%,22.6%,37.6%,21.7%,19.1%
N#CC1CCCCCCCCCCC(=O)N(CCCl)C1=O (stereo unspecified),-4.25%,-0.45%,13.2%,6.2%,-12.9%,-7.05%
CCOC(=O)/C(C#N)=C(\CC)c1ccccc1,-8.5%,-8.85%,-3.85%,-0.15%,-8.85%,-21.5%
COc1ccc2[nH]cc(CC(N)=O)c2c1,-25.8%,-28.8%,-39.4%,12.7%,-41.4%,-19.5%
Cc1nc(CCCCCCCC(=O)O)ccc1O,6.25%,7.25%,-10.6%,-9.35%,0.85%,7.3%
CCCCCCCCN(C)/N=N/c1nc[nH]c1C(N)=O,20.7%,-4.7%,15.1%,17.6%,17.8%,24.4%
Cc1[nH]c2ccccc2c(=O)c1-c1ccccc1,-12.2%,-14.2%,-5.25%,-38%,0.35%,-35.8%
O=C1O/C(=C(\Br)c2cccc3ccccc23)c2ccccc21,-18.1%,-30.4%,-34%,11.2%,-27.6%,-18.3%
CNCCC(C(=O)O)c1ccccc1 (stereo unspecified),-12.1%,-7.25%,9.15%,-28.2%,-2.6%,9.1%
CSc1nc2c(c(=O)n(C)c(=O)n2C)n1C,30.4%,-3.25%,-10.7%,8.15%,9.15%,24.9%
N#CC(C#N)=C(N)/C(C#N)=C\c1ccnc2ccccc12,-28.9%,-1.75%,-3%,15.1%,0.65%,-18.2%
N#CC1CNCCC1=N (stereo unspecified),-5.75%,-3.2%,13.4%,-1.1%,-1.55%,-6.8%
CC1(c2ccccc2)CCN(C2CC2)CO1 (stereo unspecified),34.6%,15.2%,51.6%,45.2%,48.5%,-52%
Nc1ccc2c(c1)Oc1c(F)c(F)cc3c(=O)c(C(=O)O)cn-2c13,6.9%,11.2%,7.7%,16.1%,0%,48.1%

SMILES,growth inhibition [1],growth inhibition [2],growth inhibition [3],growth inhibition [4],growth inhibition [5],growth inhibition [6]
CC(=O)Nc1cc2cc(N)ccc2oc1=O,-6.2%,0.4%,8.9%,10.4%,15.2%,16.6%
CCCCn1c(N)n[nH]c1=S,20.5%,8.55%,1.55%,-52.5%,-7.25%,-5.9%
CCCCCCCCCCCCOc1ccccn1,-11.2%,-33.6%,-7.65%,-7.45%,-11.6%,-4.55%
COc1ccc(C(c2cc3c(cc2O)OCO3)N2CCOCC2)c(OC)c1 (stereo unspecified),-75.2%,-31.1%,4.15%,-25.9%,-29.6%,-17.9%
CC1=COC(=O)[C@@H]2[C@@H](C)CC[C@@H]12,1.1%,-3.65%,-9.6%,10.3%,6.05%,-4.2%
S=c1nn[nH]n1-c1cccc2ccccc12,4.7%,1.9%,-4.65%,2.6%,-10.8%,-3.8%
O=C(CCCCCCCCC(=O)OCc1ccccc1)OCc1ccccc1,19.2%,2.55%,3.85%,-24.2%,11.2%,41%
O=C(N/N=C/c1ccc(Cl)cc1Cl)C(O)(c1ccccc1)c1ccccc1,17.4%,16.1%,10.2%,22.9%,10.7%,19.3%
C=C1COC(/C=C(\C)CC/C=C(\C)CCl)C1 (stereo unspecified),-7.4%,-20.2%,-18.6%,28.1%,-17.1%,-1.7%
CC1(C)C(=O)C(=Cc2ccco2)C1=O,-18.9%,0.85%,-23.4%,3.2%,-14.2%,13%
O=C(O)C(Br)C(Br)C(=O)Nc1ccc(F)cc1 (stereo unspecified),99.7% (active),99.7% (active),99.7% (active),98.3% (active),99.7% (active),99.3% (active)
COC(=O)C(=O)C(C)C(=O)C(C)c1nc(NC(=O)Nc2ccc(Cl)cc2)n[nH]1 (stereo unspecified),1.65%,-3.7%,3%,-32%,13.4%,7.1%
CN(C)CCNC(=O)C(C)(C)Oc1ccc(C(=O)c2ccc(Cl)cc2)cc1Cl,-1.55%,6.1%,-18.1%,-21.6%,-30.8%,40.2%
CC(C)NC(=O)C1C2CCC(CC2)C1C(=O)NC(C)C (stereo unspecified),0.95%,34.6%,-4%,-3.3%,17.7%,0.35%
CC(O)c1cc2c(s1)C(=O)c1sccc1C2=O (stereo unspecified),90.6% (active),93.5% (active),92% (active),91.2% (active),91.9% (active),91.2% (active)
CCCCCCCCCCCCCCCCCC(=O)OCC(COC1OC(CS(=O)(=O)O)C(O)C(O)C1O)OC(=O)CCCCCCCCCCCCCCCCC (stereo unspecified),23.6%,18.4%,7.2%,3.25%,-1.95%,19.6%
CC(=O)OCC(=O)[C@H]1CC[C@@H]2[C@]1(C)CC=C1[C@]23C=C[C@]2(C[C@@H](OC(C)=O)CC[C@]12C)C1C(=O)OC(=O)C13 (stereo partly specified),-9.65%,3.4%,-0.6%,-8.35%,4.65%,26.9%
CNC(=O)/C=C/C1=CN2C(=O)c3ccc(C)c(O)c3NC(OC)C2C1 (stereo unspecified),91.5% (active),93.7% (active),93% (active),92.6% (active),92.3% (active),89.2% (active)
Cc1cc(N=Nc2cc(Br)cc(Br)c2)cc(C)c1N,10.8%,1.3%,18.1%,-12.2%,3.55%,7.65%
Cc1ncc([N+](=O)[O-])n1CCNCCCn1ccnc1[N+](=O)[O-],-9.9%,-7.25%,-17.4%,-9.3%,-9.7%,-44%
